Experimental findings from the supplement of paper PMC12669032 are described below.

Unmarked numbers belong to inactive results.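 The calls were made as follows: active = AUC reduced over 20% with Padj below 0.05 in at least 2 of 3 replicates; inactive = otherwise.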

This assay relates to Bacteroides stercoris. Briefly: growth AUC relative to DMSO control (median of replicates) (fraction); higher = more growth (less inhibition), active = hit call of the paper. The note with it: 20 µM; 24 h. The method in brief: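 Gut bacterial monocultures were grown anaerobically at 37 °C in mGAM, starting at OD600 0.05, with 20 µM compound (1% DMSO) in round-bottom 96-well plates under pierced gas-permeable seals. OD600 was read hourly for 24 h. Area under the growth curve (minimum OD set to 0) was normalised to the plate median of DMSO controls, or to row and column medians on the industrial chemical plate. The value is the median of three biological replicates grown on separate days.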
As to `CCC(C)(c1ccc(O)cc1)c1ccc(O)cc1`, the “growth AUC” value is 0.927.
Under `C[n+]1ccc(-c2cc[n+](C)cc2)cc1.O.[Cl-].[Cl-]` stands 0.996; under `C=CCC1=C(C)C(OC(=O)C2C(C=C(C)C)C2(C)C)CC1=O` (mixture of isomers), 0.924; under `CCOP(=S)(OCC)SCS(=O)CC` (centres undefined), 1.05.
Next, `CC1=C(C(=O)Nc2ccccc2)SCCO1`: 1.21.
On to `CC(C)Nc1nc(Cl)nc(NC(C)C)n1`, for which the “growth AUC” value was 1.14.
Next, `CNC(=O)Oc1cc(C)cc(C(C)C)c1`: 0.938.
Under `C=CCN(CC=C)C(=O)C(Cl)Cl` stands 1.01; under `CCS(=O)Cc1ccccc1OC(=O)NC` (centres undefined), 0.992.
Under `CNC1=C(c2cccc(C(F)(F)F)c2)C(=O)C(c2ccccc2)O1` (centres undefined) stands 1.01; under `CC/C(=N\OC/C=C/Cl)C1=C(O)CC(C2CCOCC2)CC1=O` (centres undefined), 1.03.
Turning to `CC(COc1ccc(Oc2ccccc2)cc1)Oc1ccccn1` (centres undefined), the “growth AUC” value was 0.78.
Under `COCCOC(=O)C(C#N)(C(=O)c1ccccc1C(F)(F)F)c1ccc(C(C)(C)C)cc1` (centres undefined) stands 0.941; under `O=c1oc2ccccc2c(O)c1C1CC(c2ccc(OCc3ccc(C(F)(F)F)cc3)cc2)Cc2ccccc21` (mixture of isomers), 0.176 (active); under `CN(C)C1CSSSC1.O=C(O)C(=O)O`, 0.905.
Under `OC(c1ccc(Cl)cc1)(c1ccc(Cl)cc1)C(Cl)(Cl)Cl` stands 0.0157 (active); under `Cc1cc(C2CC2)nc(Nc2ccccc2)n1`, 0.756.
`CCC(CC)Nc1c([N+](=O)[O-])cc(C)c(C)c1[N+](=O)[O-]`: the “growth AUC” value was 0.86.
Under `CCCSC(=O)N(CCC)CCC` stands 0.946.
Next, `C[C@@H](Oc1ccc(Cl)cc1Cl)C(=O)O`: 1.26; `CCOP(=S)(OCC)Oc1cc(-c2ccccc2)on1`: 0.961.
For the molecule `O=C(O)c1cc(Cl)ccc1Cl`, the “growth AUC” value is 0.89.
Under `OCC(O)CCl` (centres undefined) stands 1.02; under `Cc1ccc2nc3sc(=O)sc3nc2c1`, 0.879.
As for `CC(Cl)(Cl)C(=O)O`, the “growth AUC” value is 1.02.
Next, `CCNc1nc(NC(C)C(C)C)nc(SC)n1` (centres undefined): 1.04; `CCCCCCCC(=O)Oc1c(I)cc(C#N)cc1I`: 1.1.
Next, `COP(=S)(OC)Oc1cc(Cl)c(Br)cc1Cl`: 1.03; `C=CCN=C=S`: 0.977.
For `COC(=O)c1ccccc1S(=O)(=O)NC(=O)Nc1nc(C)cc(C)n1`, the “growth AUC” value is 0.859.
Regarding `CNC(=O)O/N=C(\SC)C(=O)N(C)C`, the “growth AUC” value is 1.05.
Under `CC(Cc1ccc(C(C)(C)C)cc1)CN1CCCCC1` (centres undefined) stands 1.15; under `CC1=NNC(=O)N(/N=C/c2cccnc2)C1`, 1.01; under `c1ccc(-c2ccccc2)cc1`, 1.22.
Consider `CN1CSC(=S)N(C)C1`, for which the “growth AUC” value is 0.942.
Next, `COC(=O)NC(=S)Nc1ccccc1NC(=S)NC(=O)OC`: 1.12; `C=CC1(C)OC(=O)N(c2cc(Cl)cc(Cl)c2)C1=O` (centres undefined): 0.994.
Next, `ClC1=C(Cl)C2(Cl)C3C4C=CC(C4)C3C1(Cl)C2(Cl)Cl` (centres undefined): 1.02; `CC(C)OP(=O)(OC(C)C)SCc1ccccc1`: 0.997.
